The source of these data is the emibetuzumab library of Makowski et al. (2022).

This is one part of the list. No count for the full screen is at hand.

Sequences and labels used below:
B1: VH:VL chains; a variant is named by its letters at X, in order (parent)
chain 1: QVQLVQSGAEVKKPGASVKVSCKASGYTFTDYXMHWVRQAPGQGLEWMGXVNPNXXXTTYNQKFEGRVTMTTDTSTSTAYMELRSLRSDDTAVYYCARXNXLDXWGQGTTVTVSS
chain 2: DIQMTQSPSSLSASVGDRVTITCSVSSSVSSIYLHWYQQKPGKAPKLLIYSTSNLASGVPSRFSGSGSGTDFTLTISSLQPEDFATYYCQVYSGYPLTFGGGTKVEIK

This assay covers variants of B1. The experiment in a line: yeast display scFab, FACS + sequencing. Conditions: with MET. The essentials:
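For FACS, yeast displaying a heavy-chain CDR mutant scFab library were labelled with 1 nM HGFR-Fc and anti-Myc (PBSB, 1% milk, 3 h, room temperature), and the top 50% antigen-positive cells were gated. Input and round-3 sorted populations were deep sequenced in two replicates. The binding call was positive for sequences occurring in both antigen-positive samples and negative for sequences occurring only in input.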
Regarding DREEGDWA, the antigen binding call is “no binding”. Turning to VRGRDAVS, the antigen binding call is recorded as “binds”. As for VAGGDAVA, the entry is “no binding”; as for VRGKAAVS, “no binding”. With VRGGDDGS, the antigen binding call is on record as “no binding”.

For the variant VEGGGAAS, the antigen binding call is reported as “no binding”. As for VRGGDAVS, the entry is “binds”. As for VRGGDAVY chain 1 G44D, the entry is “no binding”; as for VAGGDAAA, “no binding”.

For the variant VRGRDDSA, the antigen binding call was “no binding”.

In the case of VRGGDAAS, the antigen binding call is given as “binds”.

As to VRGGDAVA, the antigen binding call is “binds”. As for DRGGDAVA, the entry is “no binding”; as for DTGTGDWV, “no binding”; as for SEEEGDAV, “no binding”.

For VKGAGDLA, the antigen binding call is on record as “no binding”.

As for VGGTSDVA, the antigen binding call was “no binding”. As for VGGTDFVA, the antigen binding call is “binds”. As for VRRTDFVA, the entry is “no binding”; as for VGGGADGA, “no binding”; as for VKRATVLA, “no binding”. As for VKRRSVGA, the entry is “no binding”; as for VRRRSSLA, “binds”. VKRRSSLA: the antigen binding call was “binds”.

Consider YRREGSGV, for which the antigen binding call was “binds”. Regarding YRRESSGY, the antigen binding call is “binds”.

As for YRRESSGV, the antigen binding call was “binds”. DGERDYSD: the antigen binding call is “no binding”. As for FRERGSWV, the entry is “binds”; as for VEEEGSWV, “no binding”; as for YRERGAWV, “binds”. As for DREEGSWV, the entry is “no binding”; as for YRERGSWV, “binds”. To VRERGSWV belongs “binds”; to VRERGDWV, “no binding”; to VTGEDAGD, “no binding”. As to YRRGSSVF, the antigen binding call is reported as “binds”. As for YRRGSSLF, the entry is “binds”; as for YRGGGSVF, “binds”; as for YREEGDVF, “no binding”.

As to YRGANSVF, the antigen binding call is on record as “binds”.

VTGGDDSA: the antigen binding call is recorded as “no binding”. As for VAGTGSSA, the entry is “no binding”. As for VGGGADGV, the entry is “no binding”. As for VEGAASWV, the entry is “no binding”. Turning to AAGRAYGA, the antigen binding call is reported as “no binding”.

Take YRRGGSVF: the antigen binding call is given as “binds”. As for YAGGTSSD, the entry is “no binding”; as for YRTGASSD, “binds”; as for YRTGAAAD, “binds”. To DETGGSSD belongs “no binding”; to YRGAASSD, “binds”; to YRTGAASD, “binds”. As for YRRAADSD, the entry is “no binding”. For SEARSSGY, the antigen binding call is “no binding”. On to VTGEDSSD, for which the antigen binding call was “no binding”. To FRGGDSAD belongs “binds”; to DRGGDVSD, “no binding”.

For the variant FRGESSWD, the antigen binding call is recorded as “binds”.

As for FRGESSAD, the antigen binding call is reported as “binds”. As for DRGGDDAD, the entry is “no binding”; as for VKGGNVGV, “no binding”; as for FRRRGAAA, “binds”. To SRRRGSAA belongs “binds”; to DRRRGSGA, “no binding”. As for FRRRGAVA, the antigen binding call was “binds”. As to FRRRGSAA, the antigen binding call is listed as “binds”.

As to VETEGDGF, the antigen binding call was “no binding”.

As for VETGNSLV, the antigen binding call is recorded as “no binding”. To FRRGGAAA belongs “binds”; to FKGEGYGV, “no binding”; to FKRRSASV, “no binding”. To FKTKNYVV belongs “no binding”; to FKARGASV, “binds”; to FKKKDASV, “binds”. Consider FKGEGSLV, for which the antigen binding call is on record as “no binding”. To FKARGALV belongs “binds”; to FKGEGDGV, “no binding”; to SKTKSDAV, “no binding”. As to DKEGGAAD, the antigen binding call is recorded as “no binding”. For the variant YKEGGSGD, the antigen binding call was “binds”.

Consider DKEGGSLD, for which the antigen binding call was “no binding”. To YAEESAGD belongs “no binding”; to YKEGGAGD, “binds”; to DATGGDAD, “no binding”. As for DTKAASGV, the entry is “no binding”; as for VEAGDDVV, “no binding”. Turning to SRRGGYVS, the antigen binding call was “no binding”. To YRRGSASS belongs “binds”; to SRKKGDGS, “no binding”. YRRGDAGS: the antigen binding call was “binds”. As for SRRGSASS, the entry is “binds”; as for DRAGDAGS, “no binding”. As for YRRGSAGS, the entry is “binds”.

For VEGGTDVV, the antigen binding call is “no binding”. As to VATGSSGA, the antigen binding call is “no binding”. As for YRRGSSGS, the antigen binding call is recorded as “binds”. As for YRRGGSGS, the entry is “binds”; as for YAEKDFGV, “no binding”; as for ATAGSAAV, “no binding”.

YRGRGVAV: the antigen binding call is given as “binds”.

Take YRAGGVAV: the antigen binding call is reported as “binds”. To VRGRGYGV belongs “binds”. To VRGRGVAV belongs “binds”. Regarding VKGRAYGV, the antigen binding call is “no binding”. VEGRGDAV: the antigen binding call is reported as “no binding”. In the case of VRGTGVAV, the antigen binding call is listed as “no binding”. To VEGGGYGV belongs “no binding”; to VRKGGVAV, “no binding”.
